Screen size: about 13,000 compounds; about 3,200 (25%) showed an effect of 50% or more. This is one part of the list.
These compounds were tested on P. falciparum stage V gametocytes. Conditions: 48 h, 5 µM; inhibitor.
Set-up: BacTiter-Glo ATP luminescence viability of purified stage V gametocytes in 384-well plates, per cent inhibition versus DMSO
`CC(=O)Nc1ccc(CN(C)C2CCN(c3cc(NC(=O)c4cccc(C)c4)ccn3)CC2)cc1` [TCMDC-134982] was tested, and the “% Inhibition” value was -8.957%.
In the case of `O=C(Nc1ccc2c(c1)CCN(C1CCC1)CC2)c1cn(-c2ccccc2)nc1-c1ccccc1` [TCMDC-136083], the “% Inhibition” value is reported as 54.47%.
In the case of `N=C(N)Nc1nc(-c2ccc(NC(=O)Nc3cccc(-c4csc(NC(=N)N)n4)c3)cc2)cs1` [TCMDC-139559], the “% Inhibition” value is reported as 111.8%.
For `CN(C)CCN(C)Cc1nc(-c2ccc3c(Nc4ccc(Oc5ccccc5)cc4)ccnc3c2)cs1` [TCMDC-138408], the “% Inhibition” value was 77.6%.
`Cc1ccc(Nc2nc(C)cc(NCc3ccc(-n4ccnc4)cc3)n2)cc1` [TCMDC-133454] was tested, and the “% Inhibition” value was 13.72%.
In the case of `CCN(CCCN1CCCCC1)c1cc(C)nc(Nc2ccc(Cl)cc2)n1` [TCMDC-137488], the “% Inhibition” value is reported as -3.889%.
In the case of `O=C(NCC1CCC(C(=O)NC2CCCc3ccccc32)CC1)c1ccc(O)c(-c2ccc(Cl)c(Cl)c2)c1` (stereo not drawn) [TCMDC-140891], the “% Inhibition” value is reported as 17.3%.
`CC1(C)N=C(N)N=C(N)N1OCCCc1ccc(Cl)cc1Cl` [TCMDC-131692] was tested, and the “% Inhibition” value was 4.93%.
`CCOc1ccc(OCCCON2C(N)=NC(N)=NC2(C)C)cc1` [TCMDC-131735] was tested, and the “% Inhibition” value was -0.1444%.
For `Nc1nc(-c2ccc3c(Nc4ccc(F)c(Cl)c4)ccnc3c2)cs1` [TCMDC-138353], the “% Inhibition” value was 24.85%.
`O=C(Nc1cccc(-c2cccc(-c3ccc(F)cc3)n2)c1)c1ccc([N+](=O)[O-])o1` [TCMDC-124807] was tested, and the “% Inhibition” value was 101.6%.
`Brc1ccc(Nc2ccnc3cc(-c4nccs4)ccc23)cc1Oc1ccnc2cc(-c3nccs3)ccc12` [TCMDC-138299] was tested, and the “% Inhibition” value was 0.7997%.
With `COc1ccc2cc(-c3nc(-c4c(Cl)cccc4Cl)[nH]c3-c3ccnc(NCCCN4CCCCC4C)c3)ccc2c1` (stereo not drawn) [TCMDC-141247] the “% Inhibition” value was 95.77%.
In the case of `CCN1CCC(N(Cc2ccc(-c3ccc(C(F)(F)F)cc3)cc2)C(=O)Cn2c(CCc3cccc(F)c3F)cc(=O)c3ccc(OCc4ccccc4)cc32)CC1` [TCMDC-141292], the “% Inhibition” value is reported as 107.3%.
In the case of `CCN1CCN(C(=O)NC(C(=O)N(C)Cc2ccc(-c3ccc(C(F)(F)F)cc3)cc2)c2cccs2)C(=O)C1=O` (stereo not drawn) [TCMDC-141576], the “% Inhibition” value is reported as 23.66%.
In the case of `CC(=O)c1cccc2cc(C(=O)NC3CCC(CCN4CCc5ccc(C#N)cc5C4)CC3)[nH]c12` (stereo not drawn) [TCMDC-139192], the “% Inhibition” value is reported as 14.52%.
In the case of `O=C(/C=C/c1ccccc1Cl)Nc1ccc(Br)c(OCCN2CCN(CCN3CCOCC3)CC2)c1` [TCMDC-140958], the “% Inhibition” value is reported as -23.86%.
With `CCCOc1ccccc1-c1nc2[nH]c3c(c2c(=O)[nH]1)CCN(C)C3` [TCMDC-138173] the “% Inhibition” value was 5.306%.
For `Cc1ccc(F)c(CN2CCC(N3CC(c4ccccc4)(c4ccccc4)OC3=O)CC2)c1Cl` [TCMDC-136067], the “% Inhibition” value was -42.69%.
With `CN1CCC(N2CCN(c3ccc4c(=O)nc(CCc5cccc(F)c5F)n(CC(=O)N(C)Cc5ccc(-c6ccc(C(F)(F)F)cc6)cc5)c4n3)CC2)CC1` [TCMDC-136512] the “% Inhibition” value was 105.9%.
For `COC(=O)c1ccc(C2OC3(C(=O)c4ccccc4C3=O)C(OC)=C2Cl)cc1C(C)=O` (stereo not drawn) [TCMDC-125782], the “% Inhibition” value was -9.104%.
`CC1Cc2ccccc2N1CC(=O)Nc1cc(C(F)(F)F)ccc1-n1cncn1` (stereo not drawn) [TCMDC-124870] was tested, and the “% Inhibition” value was -73.33%.
In the case of `CCc1cn2c3c(cc(C(=O)N[C@@H](Cc4cc(F)cc(F)c4)[C@H](O)CNC4CC4)cc13)N(C)S(=O)(=O)CC2` [TCMDC-135673], the “% Inhibition” value is reported as 30.94%.
For `COc1cc2nc(N(C)C3CCN(Cc4ccccc4)CC3)nc(N)c2cc1OC` [TCMDC-131894], the “% Inhibition” value was 19.02%.
`O=C(NC1CCC(CN2CCC(c3c[nH]c4ccccc34)CC2)CC1)[C@H]1Cc2ccccc2CN1` (stereo partly drawn) [TCMDC-140311] was tested, and the “% Inhibition” value was 105%.
For `COCCNCc1ccc(-c2ccc(CN(C(=O)NC3CCCCC3)C3CCN(Cc4ccccc4)CC3)cc2)cc1` [TCMDC-140637], the “% Inhibition” value was 95.07%.
`CC(C)(C)Nc1nc(Nc2cccc([N+](=O)[O-])c2)nc(-n2ccnc2)n1` [TCMDC-123695] was tested, and the “% Inhibition” value was -24.43%.
In the case of `CCN(CC)CCN(Cc1ccc(-c2ccc(C(F)(F)F)cc2)cc1)C(=O)Cn1c(CCc2cccc(F)c2F)nc(=O)c2ccccc21` [TCMDC-140922], the “% Inhibition” value is reported as 60.98%.
For `Cc1cccc2nc(-c3cccc(-c4cccc(C(=O)NCCc5cn(C)cn5)c4)c3)[nH]c12` [TCMDC-132494], the “% Inhibition” value was -97.59%.
In the case of `Cc1c(F)cc(C(=O)NC2CC2)cc1-c1ccc2c(cnn2S(=O)(=O)c2ccc(C#N)cc2)c1` [TCMDC-135240], the “% Inhibition” value is reported as -5.005%.
With `O=C1NCN(c2ccc(O)cc2)C12CCN(CCCC(c1ccc(F)cc1)c1ccc(F)cc1)CC2` [TCMDC-138052] the “% Inhibition” value was -32.4%.
For `Cc1nnsc1C(=O)Nc1ccc(-c2cccc(-c3nc4ccc(F)cc4[nH]3)c2)cc1` [TCMDC-137080], the “% Inhibition” value was -15.9%.
With `c1ccc2c(C3CCN(CCCCOc4ccc5c(c4)CCN(C4CCC4)CC5)CC3)c[nH]c2c1` [TCMDC-136242] the “% Inhibition” value was 103%.
In the case of `CCCCCCn1c(Sc2ccc(C#N)c([N+](=O)[O-])c2)nnc1-c1ccc(OC)cc1` [TCMDC-135604], the “% Inhibition” value is reported as 12.04%.
In the case of `CN1CCN(c2nsc3ccc(-c4ccc(OCCN5CCCC5)cc4)cc23)CC1` [TCMDC-133436], the “% Inhibition” value is reported as 111.5%.
With `CCOC(=O)C(C#N)NC(=O)C=Cc1ccccc1` (stereo not drawn) [TCMDC-131634] the “% Inhibition” value was -4.008%.
For `CN1CCC(N2CCN(Cc3ccc(-c4cccc(-c5nc6ccc(F)cc6[nH]5)c4)cc3)CC2)CC1` [TCMDC-133843], the “% Inhibition” value was 52.56%.
With `CCOC(=O)c1ccc(OCCCCCCOc2ccc(Br)cc2)cc1` [TCMDC-131409] the “% Inhibition” value was 4.056%.
For `CC(C)(C)c1ccc(CNC(=O)c2ccc(CNC3CCC(N)CC3)s2)cc1` (stereo not drawn) [TCMDC-140777], the “% Inhibition” value was 101.7%.
For `COc1cc(Cc2cnc(N)nc2N)cc(OCCn2ccccc2=O)c1OC` [TCMDC-137347], the “% Inhibition” value was -6.593%.
`COc1ccc(N2CCN(CCCCNC(=O)c3ccc(NC(=O)c4ccc(Cl)cc4)cc3)CC2)c(OC)c1` [TCMDC-138121] was tested, and the “% Inhibition” value was -18.96%.
In the case of `CCCCCCN1CCC(NCc2ccc(C(F)(F)F)cc2)CC1` [TCMDC-141669], the “% Inhibition” value is reported as -50.38%.
In the case of `CCCSc1nc2c(c(=O)n1Cc1ccco1)C1(CCCCC1)Cc1ccccc1-2` [TCMDC-123897], the “% Inhibition” value is reported as -0.1623%.
With `Cc1cc2[nH]c(-c3ccc(C(=O)NCCCN4CCN(c5cccc(Cl)c5)CC4)cc3)nc2cc1Cl` [TCMDC-140027] the “% Inhibition” value was -17.26%.
For `CCC(NC[C@@H](O)[C@H](Cc1ccccc1)NC(=O)c1cc(C2CCCC2)cc(N2CCCC2=O)c1)c1cccc(Cl)c1` (stereo partly drawn) [TCMDC-135265], the “% Inhibition” value was 4.239%.
`CC1CN(C(=O)c2sc3ccccc3c2Cl)CC(C)O1` (stereo not drawn) [TCMDC-125225] was tested, and the “% Inhibition” value was 2.721%.
`CC(C)n1cc(CN2CCCC(C(=O)Nc3cccc(-c4cc5ccccc5[nH]4)c3)C2)cn1` (stereo not drawn) [TCMDC-124681] was tested, and the “% Inhibition” value was -62.3%.
`CC(C(=O)N1CCCC1)N1CCN(S(=O)(=O)c2ccc(C(C)(C)C)cc2)CC1` (stereo not drawn) [TCMDC-125011] was tested, and the “% Inhibition” value was 54.13%.
For `Cl.Nc1nc(Nc2cccc(O)c2)nc2ccccc12` [TCMDC-124459], the “% Inhibition” value was 5.684%.
`CN(C)Cc1c(O)ccc2[nH]c(-c3cccc(F)c3)nc12` [TCMDC-136535] was tested, and the “% Inhibition” value was -72.73%.
In the case of `CN(CCCN(C)c1cc(NC(=O)c2ccc(F)cc2)ccn1)Cc1cccc(F)c1` [TCMDC-135041], the “% Inhibition” value is reported as -7.091%.
For `CCCOc1ccc(N2C(N)=NC(N)=NC2(C)C)cc1` [TCMDC-137702], the “% Inhibition” value was -17.71%.
`CC(CCc1ccccc1)NCC(O)c1ccc2c3c(cccc13)S(=O)(=O)N2C` (stereo not drawn) [TCMDC-131253] was tested, and the “% Inhibition” value was 8.689%.
In the case of `O=C1Nc2cccc3c2C1(CCCCN1CCC(c2c(-c4ccccc4)[nH]c4ccccc24)CC1)CCC3` (stereo not drawn) [TCMDC-140655], the “% Inhibition” value is reported as 54.78%.
`Cc1cc(N2CCCCC2)nc2ccc(NC(=O)c3cncc(Br)c3)cc12` [TCMDC-124421] was tested, and the “% Inhibition” value was 17.06%.
With `COc1ccc2ccccc2c1CCCCN1CCN(CC(c2ccc(F)cc2)N2CCC(N3CCCC3)CC2)CC1` (stereo not drawn) [TCMDC-135866] the “% Inhibition” value was 9.799%.
In the case of `COc1ccc(-c2cccc(NC(=O)c3ccc(Cl)cc3)c2)cc1CN1CCC(O)CC1` [TCMDC-132606], the “% Inhibition” value is reported as -74.32%.
In the case of `O=C(C=Cc1ccccc1)Nc1ccc(C#CC=Cc2ccc(NC(=O)C=Cc3ccccc3)cc2)cc1` [TCMDC-125718], the “% Inhibition” value is reported as -11.21%.
For `COc1ccc(-c2ccc(NC(=O)c3ccc(C#N)cc3)cc2)cc1CN(C)CCN(C)C` [TCMDC-132520], the “% Inhibition” value was 27.11%.
In the case of `COc1ccc(CCNC(C)Cc2ccc(C(=O)Nc3ccc(CC(C)NCCc4cccc(Cl)c4)cc3)cc2)cc1` (stereo not drawn) [TCMDC-139750], the “% Inhibition” value is reported as 113.2%.
`O=[N+]([O-])c1ccc(C(O)P(=O)(c2ccccc2)c2ccccc2)cc1` (stereo not drawn) [TCMDC-125871] was tested, and the “% Inhibition” value was -5.463%.
In the case of `CN(C)c1ccc(-c2csc(C(=O)NCC3CCN(Cc4cccc(C(F)(F)F)c4)C3)c2)cc1` (stereo not drawn) [TCMDC-134486], the “% Inhibition” value is reported as 49.29%.
In the case of `O=C(NCCCN1CCCCC1)c1cccc(Nc2nccc(Nc3ccc(Oc4ccccc4)cc3)n2)c1` [TCMDC-138605], the “% Inhibition” value is reported as -29.44%.
